Measurements as given in ChEMBL document CHEMBL1156829.
Several values for one entry are separate records, joined by “and”; a condition that tells them apart may be missing. Identical values can stand only once. Whole data set: some 5,400 compounds, median “IFI” near 2, cut for the highest 2% near 22. The list comes from a sample in which the highest values are over-represented; it also holds similar structures and randomly drawn compounds.

Test: NOVARTIS: Inhibition Frequency Index (IFI) - the number of HTS assays where a compound showed > 50% inhibition/induction, expressed as a percentage of the number of assays in which the compound was tested.
Assay type: functional

SMILES	IFI
CC(=O)Nc1c(NCc2ccccc2)c2ccccc2sc1=O	2.17%
COc1ccc(-c2nc3cc(Cc4ccc5[nH]c(-c6ccc(OC)cc6)nc5c4)ccc3[nH]2)cc1	25.7%
FC(F)(F)c1cccc(Nc2nc3nonc3nc2Nc2ccc(Br)cc2)c1	22.2%
CC[n+]1c(/C=C2\Sc3cc(C)ccc3N2CCO)ccc2ccccc21	15.4%
Nc1nc(N)c2c(OCc3ccc(C(F)(F)F)cc3)cccc2n1	7.63%
CC[n+]1c(/C=C/C=C2\N(C)c3ccccc3C2(C)C)n(-c2ccccc2)c2ccc(C)cc21	21.4%
Cc1ccc(-c2cc(C(=O)OCC(=O)c3cccc([N+](=O)[O-])c3)c3cc(C)ccc3n2)cc1	0%
CCN1/C(=C/c2cccc[n+]2C)Sc2ccc(OC)cc21	15.4%
CN1CCc2c(sc3nc(SCc4ccc(F)cc4)n(-c4ccccc4)c(=O)c23)C1	2.5%
COc1cc(/C=C2\CC/C(=C\c3cc(OC)c(OC)c(OC)c3)C2=O)cc(OC)c1OC	2.7%
CCOC(=O)N1CCN(C(=O)C(=O)NNC(=O)COc2ccc(Cl)cc2Br)CC1	0%
CC(=O)N(C1=C(N(C)C)C(=O)c2ccccc2C1=O)c1ccc(Cl)c(Cl)c1	7.69%
Cc1nc([P+](c2ccccc2)(c2ccccc2)c2ccccc2)c(SCc2ccccc2)o1	21.6%
CCN1C(=Cc2sc3ccccc3[n+]2C)C=Cc2ccc(C)cc21	23.8%
COc1ccc(S(=O)(=O)N=C2C=C(Nc3ccc(O)cc3)C(=O)c3ccccc32)cc1	23.1%
OC1(c2ccc(Br)cc2)CCN(C2CCN(Cc3ccccc3)CC2)CC1	1.57%
CCN1/C(=C/c2[se]c3ccccc3[n+]2CC)C=Cc2cc(OC)ccc21	19.6%
COC(=O)c1sc2nc(CN3CCC(C)CC3)ccc2c1NC(=O)c1ccc(C)s1	1.74%
N#C/C(=C\c1ccc(Sc2ccccc2)o1)c1nc2ccccc2[nH]1	6.74%
CCCCOc1cccc(C(=O)N(Cc2cccs2)c2ccc(OC)cc2)c1	0%
CCN1/C(=C/c2ccc3ccccc3[n+]2CC)Sc2sc3ccccc3c21	18.3%
CCN1/C(=C/c2ccc3ccccc3[n+]2CC)Sc2c1ccc1ccccc21	24.1% and 14.3%
c1ccc(-c2cc(N3CCOCC3)nc(-c3ccccn3)n2)nc1	15.4%
OCCCNc1cc(-c2ccccn2)nc(-c2ccccn2)n1	15.4%
Cc1ccc(Nc2nc(-c3ccccn3)cs2)cc1	3.62%

SMILES	IFI
O=C(c1ccc2nc(N3CCCCC3)sc2c1)N1CCN(Cc2ccc3c(c2)OCO3)CC1	2.86%
CCN1/C(=C/C=C/C2=[N+](C)c3ccc(C)cc3C2(C)C)C=Cc2ccccc21	28.6%
Nc1c(C(=O)NCc2ccccc2)nnn1Cc1ccc(F)cc1Cl	0%
CCN1/C(=C/c2sc3ccc(OC)cc3[n+]2CC)C=Cc2cc(C)ccc21	23.1%
CN1C=CC(=Cc2sc3ccccc3[n+]2C)C=C1	0%
Cc1ccc(-c2cc(-c3cc(Cl)ccc3O)on2)cc1	0%
CCOc1ccc(-c2noc(-c3ccncc3)n2)cc1OCC	0%
Cc1oc2c(c1C(=O)N1CCC(C)CC1)C(=O)c1ccccc1C2=O	15.4%
C=CC[n+]1c(C=C2C=CN(C)C=C2)sc2ccccc21	15.4%
O=C1CCC(c2ccc(Cl)c(Cl)c2)c2ccc(O)cc21 (stereo not drawn)	0%
S=C(NN=Cc1ccccn1)NC1CC2C=CC1C2 (stereo not drawn)	19.7%
CCC(c1nc2ccccc2c(=O)n1CCOC)N1CCNCC1 (stereo not drawn)	3.31%
CC(=O)Nc1ccc(NC2=CC(=NS(=O)(=O)c3ccccc3)c3ccccc3C2=O)cc1	7.69%
COc1ccc(C(=O)Nc2ccc(-c3nc4ccc(NC(=O)c5ccc(OC)cc5)cc4[nH]3)cc2)cc1	12.8%
Cc1ccnc(Nc2nc(-c3ccccn3)cs2)c1	24.6%
CCCCNC1=CC(=O)C(=O)c2ccccc21	15.4%
CC1(C)C(=O)C2(CCCCC2)C(=O)OC1/C=C/c1ccccc1 (stereo not drawn)	1.49%
Oc1ccc(-c2ccnc3cc(Cl)ccc23)cc1CNCC1(O)CCCCC1	2.59%
COc1ccc(C2=C(c3ccc(OC)cc3)C3(c4ccccc4)C(=O)C2(c2ccccc2)C2C(=O)N(c4ccc(F)cc4)C(=O)C23)cc1 (stereo not drawn)	0%
CCCCCCC1CCC(O)(C(C)(O)C(=O)NC2C(=O)N3NCCCC3C(=O)N(O)C(COC)C(=O)NCC(=O)N3NCCCC3C(=O)N(O)C(C)C(=O)OC2C)OC1C (stereo not drawn)	39.3%
CCc1ccc(-n2c(C(CC)N(CCC(C)C)C(=O)Nc3ccc(Cl)c(Cl)c3)nc3ccccc3c2=O)cc1 (stereo not drawn)	6.67%
CC[n+]1c(C=C2C=CN(c3ccc(Cl)cc3)C=C2)ccc2ccccc21	15.4%
O=S(=O)(c1ccccc1)N1CCN(CC2CNCCO2)CC1 (stereo not drawn)	1.41%
CC(C)(C)c1ccc(-c2c[n+](-c3ccccc3)c3n2CCCS3)cc1	23.1%
O=C(C[n+]1cc(-c2ccc(Cl)cc2)n2c1CCC2)c1ccc(C2CCCCC2)cc1	27.5%

SMILES	IFI
CCOc1cccc2oc(=O)c(C(=O)Nc3cc(C(C)(C)C)on3)cc12	0%
CCN1C(=Cc2sc3ccc(OC)cc3[n+]2CC)C=Cc2ccccc21	25%
Cn1nc(C(=O)NCc2ccccc2)c2c1CCN(Cc1cccc(O)c1)C2	1.22%
Nc1ccc(-c2nc3cc(Oc4ccc5[nH]c(-c6ccc(N)cc6)nc5c4)ccc3[nH]2)cc1	15.4%
COc1ccc(-c2ccc(C=NNC(=O)CNC(=O)c3ccc4c(c3)OCO4)o2)cc1Cl	0%
O=C(N/C(=C/C=C/c1ccccc1)C(=O)N1CCCCC1)c1ccc([N+](=O)[O-])cc1	0.685%
CC[n+]1c(/C=C/c2ccc(Cl)cc2)ccc2ccccc21	4.84%
CN(C)c1ccc(C(=Cc2cc(-c3ccccc3)cc(-c3ccccc3)[o+]2)c2ccc(N(C)C)cc2)cc1	12.7%
COc1ccc(-c2cc(C3CCN(c4nc(N)c5cc(OC)c(OC)cc5n4)CC3)n[nH]2)cc1OC	7.41%
Cc1ccccc1C=NNc1nc2ccccc2[nH]1	0%
CCN1CCN(c2cc(C)c3cc(NC(=O)c4ccc(F)c([N+](=O)[O-])c4)ccc3n2)CC1	6.67%
COc1ccccc1NC1=CC(=NS(=O)(=O)c2ccc(F)cc2)c2ccccc2C1=O	15.4%
COc1ccc(CCNc2nc(NCCC3CCCN3C)ncc2C(=O)NCc2ccccc2)cc1OC (stereo not drawn)	1.92%
CCOC(=O)C1=C(CC)NC2=C(C(=O)CC(C)(C)C2)C1c1ccccc1F (stereo not drawn)	4.6%
CCN1/C(=C/c2sc3ccc(I)cc3[n+]2CC)C=Cc2ccccc21	15.4%
COc1ccc(CN2CCOc3ccc(C(C)(O)CN(C)C)cc3C2)cc1C (stereo not drawn)	0%
CCSC1=CC(=O)c2ccccc2C1=O	24.3%
CCOC(=O)c1c(C)[n+](-c2ccc(C)cc2)c(CC)c2cc(OC)c(OC)cc12	2.29%
CN(C)c1ccc(-c2nc(-c3ccc(-c4[nH]c(-c5ccc(N(C)C)cc5)nc4-c4ccccc4)cc3)c(-c3ccccc3)[nH]2)cc1	12.5%
Cc1ccccc1C[n+]1cc(-c2ccc(Cl)cc2)n2c1CCC2	7.14%
CCN1/C(=C/c2cccc[n+]2C)C=Cc2ccccc21	8.33%
c1cncc(-c2nc3cc(-c4ccc5[nH]c(-c6cccnc6)nc5c4)ccc3[nH]2)c1	5.56%
CC(C)(C)NC(=O)C(c1ccc(F)cc1)N(CCCN1CCOCC1)C(=O)c1ccc(-c2ccccc2)[nH]1 (stereo not drawn)	3.16%
N#C/C(=C\C=C\c1ccc([N+](=O)[O-])o1)c1nc2ccccc2[nH]1	28.6%
CCOc1ccccc1-n1c(SCC(=O)c2ccc(Cl)cc2)nc2[nH]ncc2c1=O	1.16%

SMILES	IFI
Cc1ccc(C)c(S(=O)(=O)N=C2C=C(SCC(=O)O)C(=O)c3ccccc32)c1	6.25%
O=C(Nc1cccc(Cl)c1)c1cc2ccccc2cc1O	9.62%
CCc1ccc(C=NNC(=O)COc2ccc3c(c2)OCO3)cc1	0%
COc1ccccc1NC1=CC(=NS(=O)(=O)c2ccccc2)c2ccccc2C1=O	21.4%
CCN1/C(=C/C2=CC(=C/c3sc4ccccc4[n+]3CC)/CC(C)(C)C2)C=Cc2ccccc21	9.43%
COc1ccc(OC)c(C2CC(=O)C3=C(C2)NC(=O)CC3c2ccc([N+](=O)[O-])cc2)c1 (stereo not drawn)	0%
CCCN(C(=O)Nc1c(C(C)C)cccc1C(C)C)C(CC)c1nc2ccccc2c(=O)n1-c1cccc(C)c1 (stereo not drawn)	0.943%
COc1ccc(Nc2nc(NN=Cc3cccc([N+](=O)[O-])c3OC)nc(Nc3ccc([N+](=O)[O-])cc3)n2)cc1	6.49%
CCN1C(=Cc2sc3cc(NC(C)=O)ccc3[n+]2CC)C=Cc2cc(C)ccc21	7.69%
CCOC(=O)c1sc2nc(N)c(C#N)c(-c3cccs3)c2c1N	1.35%
CCN1/C(=C/c2sc3ccc(OC)cc3[n+]2CC)C=Cc2cc(OC)ccc21	15.4%
CC(C)COc1ccc(C(=O)N/C(=C/c2ccccc2)C(N)=O)cc1	0%
OCCCNc1cc(-c2ccnc(Nc3cccc(Cl)c3)n2)ccn1	30.8%
CCN1/C(=C/c2sc3ccc(-c4ccccc4)cc3[n+]2CCO)C=Cc2cc(OC)ccc21	7.14%
CCCC(=O)N1CCN(c2nc(Cc3ccccc3)c3c(c2C#N)CC(C)(C)OC3)CC1	4.54%
CCN1/C(=C/c2sc3ccccc3[n+]2CC)Sc2ccccc21	21.9%
CCN1/C(=C/c2cccc[n+]2C)C=Cc2cc(C)ccc21	15.4%
CCCCN(CCCC)[P+](N(CCCC)CCCC)(N(CCCC)CCCC)N(CCCC)CCCC	27.3%
Cc1ccc(C=Cc2ccc(N(C)C)cc2)[n+](C)c1	15.4%
O=C(Nc1cc(C(F)(F)F)cc(C(F)(F)F)c1)Nc1ccc2nnsc2c1	12.8%
Cc1ccccc1CN1CCN(C/C=C/c2ccccc2)CCC1=O	0.962%
CC(c1nc2ccccc2c(=O)n1C)N1CCN(C(=O)C(C)(C)C)CC1 (stereo not drawn)	0%
COCCOC(=O)C1=C(C)NC2=C(C(=O)CC(c3ccc(OC)c(OC)c3)C2)C1c1ccccc1Cl (stereo not drawn)	2.33%
